9 compounds from PubChem BioAssay (Tox21) can be followed below.

Assay [1] can be described thus: qHTS RealTime-Glo MT Cell Viability Assay in HepG2 cells - 40 hour (AID 1224870). Note: nearly all actives have a fitted effect of over 50% in size. The method, boiled down: (§1)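 HepG2 cells (600/well) mixed with RealTime-Glo MT reagent, settled 5 h at 37 C/5% CO2 before compound addition. Nonlytic NanoLuc luminescence from viable-cell prosubstrate reduction read repeatedly during 40 h treatment at 37 C.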
On the technique in general: Quantitative high-throughput screening tests each substance at several concentrations.

Assay [2] in a line: A CellTox Green Cytotoxicity Assay to monitor cytotoxicity in HEK293 cells - 40 hour (AID 1224871). Note: nearly all actives have a fitted effect of over 45% in size. Note: potency is the fitted concentration of half-maximal effect. The method, boiled down:
(§2)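 Each value comes from one timepoint of a single continuous run in which HEK293 cells with CellTox Green were exposed to compound for up to 40 h at 37 C, dye fluorescence rising with cell death.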

The nature of assay [3]: qHTS RealTime-Glo MT Cell Viability Assay in HepG2 cells - 8 hour (AID 1224873). Note: nearly all actives have a fitted effect of over 55% in size. The method, boiled down:
as §1

Assay [4] can be described thus: A CellTox Green Cytotoxicity Assay to monitor cytotoxicity in HEK293 cells - 24 hour (AID 1224875). Note: series mostly up to about 77 µM; nearly all actives have a fitted effect of over 45% in size. The method, boiled down:
as §2

Assay [5] in a line: A CellTox Green Cytotoxicity Assay to monitor cytotoxicity in HepG2 cells - 16 hour (AID 1224876). Note: nearly all actives have a fitted effect of over 45% in size. Note: potency is the fitted concentration of half-maximal effect. The method, boiled down: (§3)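 Continuous culture of HepG2 cells with a membrane-impermeant DNA dye; rising fluorescence marks dead cells. Compound exposure lasted up to 40 h at 37 C, with reads every 8 h from 0 h.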
The nature of assay [6]: qHTS RealTime-Glo MT Cell Viability Assay in HepG2 cells - 32 hour (AID 1224877). Note: nearly all actives have a fitted effect of over 55% in size. The method, boiled down: (§4)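 Luminescence read-out: viable HepG2 cells reduce a prosubstrate to a NanoLuc substrate, giving a signal proportional to live cell number. Reads taken at 0, 8, 16, 24, 32 and 40 h of compound exposure at 37 C.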
A short description of assay [7]: A CellTox Green Cytotoxicity Assay to monitor cytotoxicity in HepG2 cells - 24 hour (AID 1224878). Note: nearly all actives have a fitted effect of over 45% in size. The method, boiled down:
as §3

The nature of assay [8]: A CellTox Green Cytotoxicity Assay to monitor cytotoxicity in HepG2 cells - 40 hour (AID 1224879). Note: nearly all actives have a fitted effect of over 40% in size. The method, boiled down: as §3
Assay [9] is described as follows: qHTS RealTime-Glo MT Cell Viability Assay in HEK293 cells - 0 hour (AID 1224880). The method, boiled down:
(§5)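 qHTS format; HEK293 cells with NanoLuc/prosubstrate reagent, 37 C/5% CO2 for 5 h pre-dosing; compounds 23 nL in DMSO; luminescence at each time point reflects viable cells.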

Assay [10] can be described thus: A CellTox Green Cytotoxicity Assay to monitor cytotoxicity in HepG2 cells - 0 hour (AID 1224882). Note: nearly all actives have a fitted effect of over 35% in size. Note: potency is the fitted concentration of half-maximal effect. The method, boiled down: as §3
Assay [11] in a line: A CellTox Green Cytotoxicity Assay to monitor cytotoxicity in HepG2 cells - 32 hour (AID 1224883). Note: nearly all actives have a fitted effect of over 50% in size. The method, boiled down:
as §3

The nature of assay [12]: A CellTox Green Cytotoxicity Assay to monitor cytotoxicity in HEK293 cells - 8 hour (AID 1224884). Note: nearly all actives have a fitted effect of over 35% in size. The method, boiled down: as §2
Assay [13] can be described thus: qHTS RealTime-Glo MT Cell Viability Assay in HepG2 cells - 16 hour (AID 1224885). Note: nearly all actives have a fitted effect of over 50% in size. The method, boiled down: as §4
Assay [14] is described as follows: qHTS RealTime-Glo MT Cell Viability Assay in HEK293 cells - 24 hour (AID 1224886). Note: nearly all actives have a fitted effect of over 50% in size. Note: potency is the fitted concentration of half-maximal effect. The method, boiled down: (§6)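 Nonlytic real-time viability readout: viable cells convert prosubstrate to NanoLuc substrate, giving luminescence proportional to live cell number. HEK293, 600 cells/well, compound added after 5 h, continuous culture at 37 C.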
Assay [15] can be described thus: qHTS RealTime-Glo MT Cell Viability Assay in HEK293 cells - 8 hour (AID 1224887). Note: nearly all actives have a fitted effect of over 50% in size. Note: potency is the fitted concentration of half-maximal effect. The method, boiled down:
as §5

The nature of assay [16]: A CellTox Green Cytotoxicity Assay to monitor cytotoxicity in HEK293 cells - 16 hour (AID 1224888). Note: nearly all actives have a fitted effect of over 35% in size. The method, boiled down: as §2
The nature of assay [17]: qHTS RealTime-Glo MT Cell Viability Assay in HepG2 cells - 0 hour (AID 1224889). Note: nearly all actives have a fitted effect of over 50% in size. The method, boiled down: as §4
Assay [18] can be described thus: A CellTox Green Cytotoxicity Assay to monitor cytotoxicity in HEK293 cells - 32 hour (AID 1224881). Note: nearly all actives have a fitted effect of over 40% in size. Note: potency is the fitted concentration of half-maximal effect. The method, boiled down: as §2
Assay [19] can be described thus: qHTS RealTime-Glo MT Cell Viability Assay in HEK293 cells - 40 hour (AID 1224874). Note: nearly all actives have a fitted effect of over 50% in size. Note: potency is the fitted concentration of half-maximal effect. Particulars: RealTime-Glo luminescence; max response: stronger effect = lower value. The method, boiled down: as §5
Assay [20] is described as follows: qHTS RealTime-Glo MT Cell Viability Assay in HEK293 cells - 16 hour (AID 1224872). The method, boiled down: as §6

SMILES strings stand for the structures. “And” between values parts separate entries of the source, which are not always exact repeats. Equal entries are not always repeated. Records with an inconclusive call do not appear. More than one record can exist for a structure, and the calls need not agree. The source made the active and inactive calls. Calls come from the whole dose curve; as a rule, active = well fitted curve in the direction sought with a large enough effect in the repeat runs; inconclusive = weak or mixed curves; inactive = no such curve, though single readings can be large; an effect the other way counts as inactive or inconclusive.
% is set by controls: 0 for no effect and ±100 for the full control effect.

With `CN1C(=O)N(C)C(O)C1O` (centres undefined), the Potency entry in assay [1], in assay [2], in assay [3], in assay [4], in assay [5] and in [6] was “inactive” in each case. The Potency result in assay [7], in [8], in assay [9], in assay [10], in assay [11] and in assay [12] was “inactive” each time. Moreover, the Potency result in [13], in assay [14], in assay [15], in assay [16] and in [17] was “inactive” throughout.

With `CS(=O)(=O)O`, the Potency result in [1], in assay [2], in assay [3], in assay [4], in [5] and in assay [6] was “inactive” in each case. Also, the Potency result in [7], in assay [8], in assay [9], in assay [18], in assay [10] and in [11] was “inactive” in each case. The Potency result in assay [12], in assay [13], in assay [15], in [16] and in [17] was “inactive” in each case.

For `CC(=O)CC(C)C`, the Potency result in assay [1], in assay [2], in assay [3], in assay [5], in assay [6] and in assay [7] was “inactive” each time. Further, the Potency entry in assay [8], in [9], in [18], in assay [10], in assay [11] and in assay [12] was “inactive” each time. For the same compound, the Potency result in assay [13], in assay [15], in assay [16] and in [17] was “inactive” in each case. For the same compound, the max response in assay [19] is 14.5% (inactive).

Turning to `C[C@H]1C[C@@H](O)CC(C)(C)C1`, the Potency entry in assay [1], in assay [20], in assay [3], in assay [5], in assay [6] and in assay [7] was “inactive” throughout. Moreover, the Potency entry in assay [8], in assay [9], in [10], in assay [11], in assay [13] and in assay [14] was “inactive” throughout. For the same compound, the Potency result in assay [15] and in assay [17] was “inactive” in each case.

`CC(C)(C)c1ccc(O)c(O)c1`: the Potency entry in [1], in [5], in assay [7], in [8], in [9] and in assay [10] was “inactive” throughout. The Potency entry in [11], in [12], in assay [16] and in assay [17] was “inactive” in each case. Besides, the Potency in assay [2] is 38.9 µM (active); in assay [19], 20.2 µM (active) and 36 µM (active); in assay [14], 22.6 µM (active) and 13.8 µM (active); in assay [15], 40.2 µM (active) and 45.3 µM (active).

For `C=C[Si](OC(=C)C)(OC(=C)C)OC(=C)C`, the Potency result in assay [1], in assay [2], in assay [3], in assay [6], in assay [7] and in assay [8] was “inactive” throughout. Moreover, the Potency entry in assay [9], in assay [18], in assay [10], in assay [11], in [12] and in assay [13] was “inactive” in each case. Besides, the Potency result in assay [14], in assay [15], in assay [16] and in [17] was “inactive” throughout. Besides, in assay [19], the max response was 13.4% (inactive).

With `COC(=O)C1=C(C)NC(C)=C(C(=O)OC)C1c1ccccc1[N+](=O)[O-]`, the Potency result in assay [1], in [2], in [4], in assay [5], in assay [6] and in [7] was “inactive” in each case. Also, the Potency result in assay [8], in assay [18], in assay [10], in [11], in assay [12] and in [14] was “inactive” throughout. The Potency result in assay [15] and in assay [16] was “inactive” throughout. In assay [19], the max response was -16.8% (inactive).

Turning to `CCN(CC)CCNC(=O)c1cc(S(C)(=O)=O)ccc1OC`, the Potency result in assay [1], in assay [20], in assay [3], in [5], in assay [7] and in assay [8] was “inactive” each time. For the same compound, the Potency entry in assay [9], in [10], in [11], in assay [13], in assay [14] and in assay [15] was “inactive” in each case. In addition, in assay [17], the Potency entry was “inactive”. Further, the max response in [19] was 3.02% (inactive).

With `COC(=O)c1c(Cl)c(Cl)c(C(=O)OC)c(Cl)c1Cl`, the Potency entry in assay [1], in assay [3], in assay [6], in assay [7], in assay [9] and in [11] was “inactive” throughout. Moreover, the Potency result in assay [12], in [13], in assay [16] and in [17] was “inactive” each time. Further, the Potency result in [2] was “inactive and 38.9 µM (active)”; in assay [5] it was “inactive and 77.6 nM (active)”; in [18], “inactive and 43.6 µM (active)”; in assay [10], “inactive and 138 nM (active)”.
